Seven compounds from the supplement of paper PMC11624193, “Coupling cellular drug-target engagement to downstream pharmacology with CeTEAM” (Nature Communications, 2024) can be followed below.

Structures are written as SMILES. Where a name gives a salt, the structure may show the parent alone. Values without a mark were called inactive.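 The calls were made as follows: active = log2 fold change beyond 2 SD from the library mean after excluding viability outliers; inactive = within 2 SD.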

Chain of PARP1 L713F-nLuc biosensor (HCT116) (P09874 whole entry L713F, looked up): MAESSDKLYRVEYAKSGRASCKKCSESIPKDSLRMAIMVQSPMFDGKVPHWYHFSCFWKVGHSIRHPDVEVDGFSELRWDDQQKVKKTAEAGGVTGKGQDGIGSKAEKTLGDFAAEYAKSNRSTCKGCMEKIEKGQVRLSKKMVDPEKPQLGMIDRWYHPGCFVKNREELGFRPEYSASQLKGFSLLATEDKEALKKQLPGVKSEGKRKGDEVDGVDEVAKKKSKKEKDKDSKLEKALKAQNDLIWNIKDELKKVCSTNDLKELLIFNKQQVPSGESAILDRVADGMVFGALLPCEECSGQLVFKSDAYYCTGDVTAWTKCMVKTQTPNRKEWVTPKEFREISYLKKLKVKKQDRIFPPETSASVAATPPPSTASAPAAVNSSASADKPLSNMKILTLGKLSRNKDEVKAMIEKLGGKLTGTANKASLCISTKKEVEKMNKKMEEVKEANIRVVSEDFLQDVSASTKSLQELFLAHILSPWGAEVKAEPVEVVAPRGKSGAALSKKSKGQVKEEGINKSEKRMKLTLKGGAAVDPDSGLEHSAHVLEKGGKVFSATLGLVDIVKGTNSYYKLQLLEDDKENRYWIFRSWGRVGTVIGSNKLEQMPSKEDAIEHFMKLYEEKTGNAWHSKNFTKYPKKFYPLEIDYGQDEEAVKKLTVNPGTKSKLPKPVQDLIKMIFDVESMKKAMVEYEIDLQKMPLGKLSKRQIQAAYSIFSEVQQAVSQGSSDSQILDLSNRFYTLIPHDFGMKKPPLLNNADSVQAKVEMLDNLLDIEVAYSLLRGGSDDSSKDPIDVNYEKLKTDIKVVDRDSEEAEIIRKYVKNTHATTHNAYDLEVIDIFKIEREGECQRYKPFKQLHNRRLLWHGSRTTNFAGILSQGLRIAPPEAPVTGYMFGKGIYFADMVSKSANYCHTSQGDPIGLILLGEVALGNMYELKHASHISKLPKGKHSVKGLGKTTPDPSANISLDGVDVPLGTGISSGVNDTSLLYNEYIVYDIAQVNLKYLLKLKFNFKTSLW

This experiment addresses PARP1 L713F-nLuc biosensor (HCT116) (UniProt P09874). Put plainly: PARP1 L713F-nLuc/akaLuc ratio relative to DMSO control (biosensor stabilization) (fold change); higher = more PARP1 biosensor stabilization (target engagement / stabilizer), active = hit call of the paper. The settings on record: stock concentration (mM; final µM = stock mM x 1): 10; 24 h.
`Cc1cc(Nc2nc(N[C@@H](C)c3ccc(F)cc3)c(C#N)cc2F)n[nH]1`: the “PARP1 L713F-nLuc/akaLuc ratio” value was 13.6 (active).

With `COc1cc2ncnc(Nc3cccc(Cl)c3F)c2cc1OC(=O)N1CCN(C)C[C@H]1C`, the “PARP1 L713F-nLuc/akaLuc ratio” value is 1.31.

Consider `c1cc(-c2cnn3cc(-c4ccc(OCCN5CCCCC5)cc4)cnc23)ccn1` [Dorsomorphin], for which the “PARP1 L713F-nLuc/akaLuc ratio” value is 1.11.

For the compound `N=C(N)NC(=N)NCCc1ccccc1` [Phenformin (hydrochloride)], the “PARP1 L713F-nLuc/akaLuc ratio” value was 0.696.

`CCS(=O)(=O)N1CCN(c2ccc(Nc3ncc(C(N)=O)c(NC4CC4)n3)cc2)CC1` [Cerdulatinib]: the “PARP1 L713F-nLuc/akaLuc ratio” value was 1.82.

Take `Nc1nc2cc(-c3ccc4ncc(C(=O)N5CCOCC5)n4c3)ccc2o1` [Serabelisib (INK-1117,MLN-1117,TAK-117)]: the “PARP1 L713F-nLuc/akaLuc ratio” value is 1.31.

`CCCC(=O)c1c(O)c(Cc2c(O)c(Cc3c(O)c(C)c(OC)c(C(=O)CCC)c3O)c(O)c(C(=O)[C@@H](C)CC)c2O)c(O)c(C)c1OC` [Agrimol B]: the “PARP1 L713F-nLuc/akaLuc ratio” value is 1.14.
